The source of these data is article PMC5700166.

The target of assay [1] is T1, GST-Nv-NF-kB (Ser allele) (Nematostella vectensis, UniProt A7UNT2 2-411).
T1 sequence: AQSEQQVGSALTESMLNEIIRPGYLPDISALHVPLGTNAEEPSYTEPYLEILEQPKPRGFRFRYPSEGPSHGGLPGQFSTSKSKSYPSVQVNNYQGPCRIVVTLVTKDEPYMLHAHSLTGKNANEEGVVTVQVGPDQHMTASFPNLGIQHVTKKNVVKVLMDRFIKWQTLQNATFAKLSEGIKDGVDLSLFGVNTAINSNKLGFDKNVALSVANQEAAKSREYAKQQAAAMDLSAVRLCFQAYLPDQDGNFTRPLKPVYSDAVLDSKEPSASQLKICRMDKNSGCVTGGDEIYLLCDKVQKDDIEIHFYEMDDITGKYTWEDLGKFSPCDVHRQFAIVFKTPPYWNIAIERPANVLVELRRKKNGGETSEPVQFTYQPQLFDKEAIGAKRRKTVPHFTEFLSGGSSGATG
Kind of assay: protein-binding microarray (PBM); PBM: ~300 nM protein, 6 mM HEPES pH 7.8, 80 mM KCl, 0.5 mM EDTA, 0.5 mM EGTA, 6% glycerol, 35 ng/ul poly-dIdC, 1% milk, 1 h, room temperature; Ap Aiptasia and Nv Nematostella (sea anemones) / Co Capsaspora / Aq Amphimedon (sponge) / Dm Drosophila / Hu human; RHD is the Rel homology domain; high values mean tight binding. As to conditions: dsDNA, one strand shown.

The next assay addresses GST-Hu-p50 (Homo sapiens, UniProt P19838 7-356). Described as above. The note with it: dsDNA, one strand shown.

GST-Hu-p50, sequence (P19838 7-356): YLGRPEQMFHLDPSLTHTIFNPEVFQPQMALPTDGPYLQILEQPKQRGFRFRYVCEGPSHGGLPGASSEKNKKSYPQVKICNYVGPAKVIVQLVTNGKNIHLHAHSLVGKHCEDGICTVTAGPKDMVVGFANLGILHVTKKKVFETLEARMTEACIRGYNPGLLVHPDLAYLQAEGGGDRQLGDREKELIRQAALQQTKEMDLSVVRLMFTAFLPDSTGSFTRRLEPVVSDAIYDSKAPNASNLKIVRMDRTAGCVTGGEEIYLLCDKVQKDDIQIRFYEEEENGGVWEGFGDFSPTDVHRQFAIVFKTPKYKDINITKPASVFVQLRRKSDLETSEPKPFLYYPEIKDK

As for “CCGATTAACATCAGATTTCCCACTGATGTTAATCGGGTCTTGATTCGCTTGACGCTGCTG”, the results for the binding signal (in assay [1]; in the assay with GST-Hu-p50) were 3.83 z-score and 2.99 z-score, respectively.
In the same order, the values of “CCGATTAACATCAAGGAAAAACCTGATGTTAATCGGGTCTTGATTCGCTTGACGCTGCTG” are 1.47 z-score and 1.12 z-score.
In the same order, the values of “CCGATTAACATCAATAAATACCCTGATGTTAATCGGGTCTTGATTCGCTTGACGCTGCTG” are 6.32 z-score and 5.25 z-score.
For “CCGATTAACATCAAAGAAGCCCCTGATGTTAATCGGGTCTTGATTCGCTTGACGCTGCTG” the same measures were 4.95 z-score and 5.02 z-score.
Turning to “CCGATTAACATCAGAGTCCCCCCTGATGTTAATCGGGTCTTGATTCGCTTGACGCTGCTG”, the binding signal in assay [1] was determined as 5.12 z-score; in the assay with GST-Hu-p50, 5.06 z-score.
Turning to “CCGATTAACATCAAGCAACCCCCTGATGTTAATCGGGTCTTGATTCGCTTGACGCTGCTG”, the binding signal in assay [1] was determined as 3.95 z-score; in the assay with GST-Hu-p50, 4.45 z-score.
For “CCGATTAACATCAGGAGATTCCCTGATGTTAATCGGGTCTTGATTCGCTTGACGCTGCTG” the same measures were 4.04 z-score and 4.59 z-score.
For “CCGATTAACATCACGCAATTCCCTGATGTTAATCGGGTCTTGATTCGCTTGACGCTGCTG” the same measures were 4.54 z-score and 2.87 z-score.
Take “CCGATTAACATCATGCGGGAAAATGATGTTAATCGGGTCTTGATTCGCTTGACGCTGCTG”: the values for the binding signal (in assay [1]; with GST-Hu-p50) were 4.76 z-score and 2.69 z-score, respectively.
In the same order, the values of “CCGATTAACATCAATTACCCCCCTGATGTTAATCGGGTCTTGATTCGCTTGACGCTGCTG” are 5.22 z-score and 4.35 z-score.
In the same order, the values of “CCGATTAACATCAGGATTGCCCCTGATGTTAATCGGGTCTTGATTCGCTTGACGCTGCTG” are 2.73 z-score and 3.69 z-score.
In the same order, the values of “CCGATTAACATCAGGGATTTTGATGATGTTAATCGGGTCTTGATTCGCTTGACGCTGCTG” are 2.92 z-score and 2.85 z-score.
For “CCGATTAACATCAGAAATCTCCCTGATGTTAATCGGGTCTTGATTCGCTTGACGCTGCTG”, the binding signal was 4.16 z-score in assay [1] and 4.42 z-score with GST-Hu-p50.
In the same order, the values of “CCGATTAACATCAGGGGAGCCCCTGATGTTAATCGGGTCTTGATTCGCTTGACGCTGCTG” are 5.34 z-score and 5.03 z-score.
For “CCGATTAACATCAAGGTAATTCCTGATGTTAATCGGGTCTTGATTCGCTTGACGCTGCTG” the same measures were 3.37 z-score and 2.4 z-score.
For “CCGATTAACATCAGGGGATCCACTGATGTTAATCGGGTCTTGATTCGCTTGACGCTGCTG” the same measures were 5.91 z-score and 4.97 z-score.
As for “CCGATTAACATCAGGGGTTTCACTGATGTTAATCGGGTCTTGATTCGCTTGACGCTGCTG”, the binding signal worked out at 2.32 z-score in assay [1] and 4.22 z-score in the assay with GST-Hu-p50.
Take “CCGATTAACATCAGGCCGTCCCCTGATGTTAATCGGGTCTTGATTCGCTTGACGCTGCTG”: the binding signal in assay [1] stood at 3.43 z-score; with GST-Hu-p50 it was 3.86 z-score.
In the same order, the values of “CCGATTAACATCAGGGGGCATTATGATGTTAATCGGGTCTTGATTCGCTTGACGCTGCTG” are 3.29 z-score and 4.09 z-score.
For “CCGATTAACATCAGGGGACGGGATGATGTTAATCGGGTCTTGATTCGCTTGACGCTGCTG” the same measures were 3.93 z-score and 3.73 z-score.
For “CCGATTAACATCAGACCTTCCCCTGATGTTAATCGGGTCTTGATTCGCTTGACGCTGCTG” the same measures were 4.59 z-score and 4.03 z-score.
Regarding “CCGATTAACATCAAAGGAATCCCTGATGTTAATCGGGTCTTGATTCGCTTGACGCTGCTG”, the binding signal in assay [1] turned out to be 1.78 z-score; with GST-Hu-p50 it was 1.2 z-score.
For “CCGATTAACATCAGGGGGGGCACTGATGTTAATCGGGTCTTGATTCGCTTGACGCTGCTG” the same measures were 3.3 z-score and 3.87 z-score.
For “CCGATTAACATCACACCACCCCCTGATGTTAATCGGGTCTTGATTCGCTTGACGCTGCTG” the same measures were 3.35 z-score and 3.65 z-score.
Take “CCGATTAACATCAGGGAGCTCCCTGATGTTAATCGGGTCTTGATTCGCTTGACGCTGCTG”: the binding signal in assay [1] was determined as 1.82 z-score; with GST-Hu-p50 it was 2.59 z-score.
In the same order, the values of “CCGATTAACATCAGGGGACAACCTGATGTTAATCGGGTCTTGATTCGCTTGACGCTGCTG” are 4.41 z-score and 4.2 z-score.
On to “CCGATTAACATCAAAAATTGCCCTGATGTTAATCGGGTCTTGATTCGCTTGACGCTGCTG”, for which the binding signal in assay [1] is 2.01 z-score; with GST-Hu-p50, 2.11 z-score.
In the same order, the values of “CCGATTAACATCAGGTATTCCCATGATGTTAATCGGGTCTTGATTCGCTTGACGCTGCTG” are 2.85 z-score and 1.73 z-score.
For “CCGATTAACATCAGGCTTTTCCCTGATGTTAATCGGGTCTTGATTCGCTTGACGCTGCTG” the same measures were 4.44 z-score and 3.4 z-score.
For “CCGATTAACATCACGAGATTCCCTGATGTTAATCGGGTCTTGATTCGCTTGACGCTGCTG” the same measures were 3.97 z-score and 2.64 z-score.
“CCGATTAACATCAAATTCCCACTTGATGTTAATCGGGTCTTGATTCGCTTGACGCTGCTG”: the binding signal in assay [1] amounted to 3.95 z-score; with GST-Hu-p50 it was 3.73 z-score.
In the same order, the values of “CCGATTAACATCAGGGGAGAACCTGATGTTAATCGGGTCTTGATTCGCTTGACGCTGCTG” are 5.63 z-score and 4.26 z-score.
In the case of “CCGATTAACATCACGGGAATGCCTGATGTTAATCGGGTCTTGATTCGCTTGACGCTGCTG”, the binding signal in assay [1] was determined as 1.33 z-score.
In the case of “CCGATTAACATCAGAGAAGTCCCTGATGTTAATCGGGTCTTGATTCGCTTGACGCTGCTG”, the binding signal is 5.95 z-score in assay [1] and 5.25 z-score in the assay with GST-Hu-p50.
